# For some assays here: Entries with a potency or affinity are not part of this list.
# Tests used:
# Design in all cases: scale not given: direction of the effect not stated beside the values
# [1] = target: Protein translocase subunit SecA (Escherichia coli (strain K12)) (UniProt P10408); assay: Assay to Identify E. coli SecA ATPase Inhibitors; format: functional; conditions: 30 µM
# [2] = target: T1, Ubiquitin-activating enzyme e1, putative (Leishmania donovani (strain BPK282A1)) (UniProt E9BSI1); assay: Leishmania donovani Ubiquitin Activating Enzyme (LdE1); format: functional; conditions: 30 µM
# T1 sequence (whole entry): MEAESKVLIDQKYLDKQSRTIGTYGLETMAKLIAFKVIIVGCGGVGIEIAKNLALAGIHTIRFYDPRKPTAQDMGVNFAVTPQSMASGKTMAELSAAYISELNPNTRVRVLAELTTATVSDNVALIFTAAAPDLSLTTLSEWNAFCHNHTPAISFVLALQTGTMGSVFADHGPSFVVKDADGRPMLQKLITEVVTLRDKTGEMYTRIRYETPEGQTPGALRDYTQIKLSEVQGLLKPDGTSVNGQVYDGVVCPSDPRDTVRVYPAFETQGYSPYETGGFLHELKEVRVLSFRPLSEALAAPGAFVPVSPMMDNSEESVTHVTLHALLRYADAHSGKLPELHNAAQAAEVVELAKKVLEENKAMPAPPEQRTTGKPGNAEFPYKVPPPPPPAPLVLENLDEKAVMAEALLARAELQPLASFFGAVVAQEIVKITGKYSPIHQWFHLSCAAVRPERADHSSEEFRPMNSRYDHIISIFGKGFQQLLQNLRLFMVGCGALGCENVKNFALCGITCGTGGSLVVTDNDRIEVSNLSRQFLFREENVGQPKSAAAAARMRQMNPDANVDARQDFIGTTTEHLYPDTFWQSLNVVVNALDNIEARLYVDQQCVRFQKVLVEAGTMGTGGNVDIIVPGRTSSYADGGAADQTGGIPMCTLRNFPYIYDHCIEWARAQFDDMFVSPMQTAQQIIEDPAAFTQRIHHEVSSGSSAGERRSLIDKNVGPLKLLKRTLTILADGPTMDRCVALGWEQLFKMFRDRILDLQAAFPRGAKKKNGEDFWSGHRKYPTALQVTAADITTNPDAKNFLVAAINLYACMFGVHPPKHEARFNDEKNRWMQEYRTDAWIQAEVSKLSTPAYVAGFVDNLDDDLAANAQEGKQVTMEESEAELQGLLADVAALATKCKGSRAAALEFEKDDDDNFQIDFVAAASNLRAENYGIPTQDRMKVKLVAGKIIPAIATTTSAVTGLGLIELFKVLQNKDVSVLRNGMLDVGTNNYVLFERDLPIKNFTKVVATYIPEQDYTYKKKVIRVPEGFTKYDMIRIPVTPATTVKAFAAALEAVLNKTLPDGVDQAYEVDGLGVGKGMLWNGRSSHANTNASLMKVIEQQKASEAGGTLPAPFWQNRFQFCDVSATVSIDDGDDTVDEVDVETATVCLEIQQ
# [3] = target: AMP-activated protein kinase, AMPK (Homo sapiens) (UniProt P54646+O43741+P54619+Q9UGJ0+Q9Y478+Q13131+Q9UGI9); assay: AMP-dependent Kinase enzyme assay. An in vitro enzyme assay that detects ADP turnover that is directly proportional to AMPK activity. This uses naive AMPK that is activated during the assay with MK-8722; format: functional; conditions: 30 µM
# [4] = target: Sialic acid-binding Ig-like lectin 9 (Homo sapiens) (UniProt Q9Y336); assay: Hs-Siglec9 ALPHAscreen SOP 20170721; conditions: 10 µM
# Sequence of Sialic acid-binding Ig-like lectin 9 (Homo sapiens) (Q9Y336 whole entry): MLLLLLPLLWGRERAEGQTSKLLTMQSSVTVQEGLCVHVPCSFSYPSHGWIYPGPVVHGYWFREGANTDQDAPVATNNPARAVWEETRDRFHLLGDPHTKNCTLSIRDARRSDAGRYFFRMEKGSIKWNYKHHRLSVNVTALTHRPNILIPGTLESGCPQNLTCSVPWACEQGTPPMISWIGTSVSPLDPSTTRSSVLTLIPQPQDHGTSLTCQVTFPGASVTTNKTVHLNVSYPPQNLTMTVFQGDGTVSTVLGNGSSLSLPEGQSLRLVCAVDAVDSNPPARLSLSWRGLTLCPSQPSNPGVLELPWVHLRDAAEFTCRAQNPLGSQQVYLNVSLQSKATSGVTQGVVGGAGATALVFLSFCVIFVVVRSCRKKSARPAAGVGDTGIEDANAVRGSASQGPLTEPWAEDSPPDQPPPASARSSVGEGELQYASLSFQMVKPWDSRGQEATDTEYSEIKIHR
# Trypanosoma cruzi = assay: Trypanosoma cruzi phosphomannomutase and mannose-1-phosphate guanylyltransferase assay; format: functional; conditions: 10 µM
# [5] = target: T2, Arginase-2, mitochondrial (Homo sapiens) (UniProt P78540); assay: in vitro enzyme assay to detect the production of urea directly proportional to the activity of Arginase II; format: functional; conditions: 33.3 µM; further: in the data most compounds retested in dose-response had high values
# T2 sequence (whole entry): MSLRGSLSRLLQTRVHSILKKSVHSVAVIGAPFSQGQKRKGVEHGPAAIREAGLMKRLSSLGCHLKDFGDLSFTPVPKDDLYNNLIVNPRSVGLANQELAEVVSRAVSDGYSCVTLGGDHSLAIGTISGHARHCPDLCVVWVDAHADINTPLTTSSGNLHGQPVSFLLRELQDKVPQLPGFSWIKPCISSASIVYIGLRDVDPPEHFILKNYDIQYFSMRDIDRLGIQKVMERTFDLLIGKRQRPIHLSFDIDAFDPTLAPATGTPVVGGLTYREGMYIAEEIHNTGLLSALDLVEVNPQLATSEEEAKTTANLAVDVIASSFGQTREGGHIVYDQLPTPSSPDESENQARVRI
# [6] = target: T3, Proteasome subunit beta (Trypanosoma cruzi) (UniProt O96673); assay: Trypanosoma cruzi proteasome chymotrypsin-like activity (TcProtChymo) assay.; further: in the data most compounds retested in dose-response had high values; format: functional; conditions: 9.37 µM
# T3 sequence (whole entry): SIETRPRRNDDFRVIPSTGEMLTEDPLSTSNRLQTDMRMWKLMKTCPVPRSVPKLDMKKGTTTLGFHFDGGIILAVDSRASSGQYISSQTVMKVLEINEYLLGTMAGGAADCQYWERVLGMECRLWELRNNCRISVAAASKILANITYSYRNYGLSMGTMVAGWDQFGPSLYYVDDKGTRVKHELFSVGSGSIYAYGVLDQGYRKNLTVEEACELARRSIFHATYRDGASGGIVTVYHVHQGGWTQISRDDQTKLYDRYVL
# Homo sapiens = species: Homo sapiens; assay: To identify inhibition of the IFN signalling (Jak-Stat) pathway via expression of an eGFP reporter gene under the control of an IFN-stimulated response element (ISRE) containing MxA promoter.; format: functional; conditions: 30 µM
# [7] = target: T4, Tyrosyl-tRNA synthetase, putative (Trypanosoma cruzi (strain CL Brener)) (UniProt Q4DSP6); assay: Trypanosoma cruzi tyrosyl tRNA synthetase (TcYRS) _High Tyrosine SOP; format: functional; conditions: 30 µM; further: in the data most compounds retested in dose-response had high values
# T4 sequence (whole entry): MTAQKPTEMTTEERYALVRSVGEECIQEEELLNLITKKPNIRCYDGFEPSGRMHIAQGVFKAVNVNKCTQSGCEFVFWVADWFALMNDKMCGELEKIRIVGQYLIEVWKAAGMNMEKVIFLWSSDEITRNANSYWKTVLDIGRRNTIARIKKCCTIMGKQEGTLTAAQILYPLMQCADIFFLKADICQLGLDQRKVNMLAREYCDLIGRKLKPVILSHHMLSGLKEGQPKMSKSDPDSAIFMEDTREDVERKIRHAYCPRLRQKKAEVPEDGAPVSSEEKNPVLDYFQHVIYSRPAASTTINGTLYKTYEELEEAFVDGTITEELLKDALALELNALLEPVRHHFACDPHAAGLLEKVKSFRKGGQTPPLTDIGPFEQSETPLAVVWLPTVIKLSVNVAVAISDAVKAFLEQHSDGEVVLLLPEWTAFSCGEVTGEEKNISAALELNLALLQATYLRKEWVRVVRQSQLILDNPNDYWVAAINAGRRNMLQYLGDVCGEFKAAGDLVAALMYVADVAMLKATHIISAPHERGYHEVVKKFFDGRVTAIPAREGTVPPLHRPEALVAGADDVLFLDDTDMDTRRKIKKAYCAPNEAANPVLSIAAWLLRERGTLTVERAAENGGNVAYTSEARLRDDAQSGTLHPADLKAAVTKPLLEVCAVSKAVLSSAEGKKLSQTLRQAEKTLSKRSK
# [8] = target: T4, Tyrosyl-tRNA synthetase, putative (Trypanosoma cruzi (strain CL Brener)); assay: Trypanosoma cruzi tyrosyl tRNA synthetase (TcYRS) SOP; format: functional; conditions: 30 µM
# [9] = target: Chromo domain-containing protein 1 (Saccharomyces cerevisiae (strain ATCC 204508 / S288c) (Baker's yeast)) (UniProt P32657); assay: ScCHD-1 Enzyme Inhibition Assay; format: functional; conditions: 30 µM; further: in the data most compounds retested in dose-response had high values
# Sequence of Chromo domain-containing protein 1 (Saccharomyces cerevisiae (strain ATCC 204508 / S288c) (Baker's yeast)) (P32657 whole entry, the tested form may be a part): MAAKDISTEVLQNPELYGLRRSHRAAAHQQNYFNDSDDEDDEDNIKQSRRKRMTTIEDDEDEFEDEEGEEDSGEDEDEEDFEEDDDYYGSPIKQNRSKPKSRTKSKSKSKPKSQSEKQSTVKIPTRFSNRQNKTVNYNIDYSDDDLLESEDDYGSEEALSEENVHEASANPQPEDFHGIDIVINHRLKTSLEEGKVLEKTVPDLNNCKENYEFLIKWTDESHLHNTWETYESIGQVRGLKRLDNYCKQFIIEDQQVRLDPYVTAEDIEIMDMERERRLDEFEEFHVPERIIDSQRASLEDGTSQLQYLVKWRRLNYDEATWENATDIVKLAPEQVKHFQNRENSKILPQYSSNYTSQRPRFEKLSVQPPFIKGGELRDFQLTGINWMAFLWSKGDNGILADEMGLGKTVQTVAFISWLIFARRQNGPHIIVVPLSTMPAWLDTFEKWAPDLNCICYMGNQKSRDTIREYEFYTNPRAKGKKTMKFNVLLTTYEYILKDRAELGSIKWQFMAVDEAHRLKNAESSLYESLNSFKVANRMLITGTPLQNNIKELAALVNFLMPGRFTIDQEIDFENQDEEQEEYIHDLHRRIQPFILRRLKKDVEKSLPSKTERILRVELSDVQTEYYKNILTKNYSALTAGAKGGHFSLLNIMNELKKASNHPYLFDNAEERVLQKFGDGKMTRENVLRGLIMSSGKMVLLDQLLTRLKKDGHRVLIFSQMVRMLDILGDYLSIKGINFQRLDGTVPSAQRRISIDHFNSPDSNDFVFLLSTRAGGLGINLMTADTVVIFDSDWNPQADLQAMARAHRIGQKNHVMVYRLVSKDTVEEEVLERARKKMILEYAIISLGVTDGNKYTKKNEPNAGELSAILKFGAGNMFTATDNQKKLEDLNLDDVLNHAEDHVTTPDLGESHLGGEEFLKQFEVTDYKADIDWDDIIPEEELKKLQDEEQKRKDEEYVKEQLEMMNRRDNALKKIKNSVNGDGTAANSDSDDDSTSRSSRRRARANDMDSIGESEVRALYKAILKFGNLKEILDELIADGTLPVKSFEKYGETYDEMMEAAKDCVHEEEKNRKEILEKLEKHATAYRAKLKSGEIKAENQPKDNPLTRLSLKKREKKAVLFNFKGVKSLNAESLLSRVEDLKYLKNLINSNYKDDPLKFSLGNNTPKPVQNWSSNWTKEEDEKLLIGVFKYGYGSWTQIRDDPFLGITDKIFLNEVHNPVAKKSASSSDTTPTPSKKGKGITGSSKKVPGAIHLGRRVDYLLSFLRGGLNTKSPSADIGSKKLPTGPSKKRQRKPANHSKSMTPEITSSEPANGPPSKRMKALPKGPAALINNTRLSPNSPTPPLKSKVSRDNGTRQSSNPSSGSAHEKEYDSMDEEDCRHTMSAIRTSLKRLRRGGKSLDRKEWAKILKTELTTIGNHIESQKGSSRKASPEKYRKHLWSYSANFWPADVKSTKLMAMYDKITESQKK
# Sequence of Protein translocase subunit SecA (Escherichia coli (strain K12)) (P10408 whole entry): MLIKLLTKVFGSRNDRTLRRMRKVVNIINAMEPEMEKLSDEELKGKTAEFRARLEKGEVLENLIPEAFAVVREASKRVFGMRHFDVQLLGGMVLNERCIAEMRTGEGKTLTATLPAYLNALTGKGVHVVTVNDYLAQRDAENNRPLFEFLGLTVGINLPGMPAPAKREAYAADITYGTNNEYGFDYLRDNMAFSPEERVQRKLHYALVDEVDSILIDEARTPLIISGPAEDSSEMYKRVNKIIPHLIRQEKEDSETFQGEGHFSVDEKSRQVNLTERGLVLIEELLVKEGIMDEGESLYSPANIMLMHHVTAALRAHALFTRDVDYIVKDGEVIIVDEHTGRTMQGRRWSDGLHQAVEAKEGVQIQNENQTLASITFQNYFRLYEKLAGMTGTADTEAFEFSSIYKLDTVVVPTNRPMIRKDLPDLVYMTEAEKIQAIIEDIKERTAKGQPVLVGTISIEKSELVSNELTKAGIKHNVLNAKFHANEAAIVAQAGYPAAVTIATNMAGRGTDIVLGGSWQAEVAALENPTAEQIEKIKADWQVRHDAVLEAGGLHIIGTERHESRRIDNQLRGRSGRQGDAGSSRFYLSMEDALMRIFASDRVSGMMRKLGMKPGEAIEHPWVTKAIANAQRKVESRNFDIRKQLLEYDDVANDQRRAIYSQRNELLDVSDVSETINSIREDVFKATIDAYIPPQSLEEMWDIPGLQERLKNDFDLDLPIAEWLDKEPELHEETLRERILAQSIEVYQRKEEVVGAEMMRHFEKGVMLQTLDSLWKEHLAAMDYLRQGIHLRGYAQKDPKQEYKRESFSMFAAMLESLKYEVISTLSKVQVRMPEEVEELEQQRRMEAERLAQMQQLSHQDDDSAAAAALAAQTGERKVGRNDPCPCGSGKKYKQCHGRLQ
compound,measurement,setting,value
COc1ccc(OC)c(C2C3=C(COC3=O)Nc3[nH]nc(C)c32)c1 (stereo not given),Percent Effect,[1],-1.85%
same,Percent Effect,[2],17.3%
same,Percent Effect,[3],0.267%
same,Percent Effect,[4],-8.04%
same,Percent Effect,Trypanosoma cruzi,5.11%
same,Percent Effect,[5],17.1%
same,Percent Effect,[6],3.33%
same,Percent Effect,Homo sapiens,7.65%
same,Percent Effect,[7],4.23%
same,Percent Effect,[8],10.3%
same,Percent Effect,[9],-11.1%
Cn1nccc1CNC(=O)Nc1cc(C(F)(F)F)c[nH]c1=O,Percent Effect,[1],-2.37%
same,Percent Effect,[2],7.89%
same,Percent Effect,[3],-1.77%
same,Percent Effect,[4],11.9%
same,Percent Effect,Trypanosoma cruzi,2.44%
same,Percent Effect,[5],8.43%
same,Percent Effect,[6],4.51%
same,Percent Effect,Homo sapiens,0.842%
same,Percent Effect,[7],6.37%
same,Percent Effect,[8],12.2%
same,Percent Effect,[9],-9.48%
Cn1ccnc1-c1cccc(NC(=O)NCCCO)c1,Percent Effect,[1],-0.628%
same,Percent Effect,[2],6.94%
same,Percent Effect,[3],-4.42%
same,Percent Effect,[4],2.52%
same,Percent Effect,Trypanosoma cruzi,0.875%
same,Percent Effect,[5],19.4%
same,Percent Effect,[6],11.8%
same,Percent Effect,Homo sapiens,15.7%
same,Percent Effect,[7],5.26%
same,Percent Effect,[8],7.69%
same,Percent Effect,[9],-4.21%
Cc1ccccc1CS(=O)(=O)CC(=O)NCc1ccccc1F,Percent Effect,[1],-3.68%
same,Percent Effect,[2],7.89%
same,Percent Effect,[3],11.2%
same,Percent Effect,[4],7.68%
same,Percent Effect,Trypanosoma cruzi,0.292%
same,Percent Effect,[5],3.55%
same,Percent Effect,[6],10.6%
same,Percent Effect,Homo sapiens,31%
same,Percent Effect,[7],4.25%
same,Percent Effect,[8],13%
same,Percent Effect,[9],-2.75%
O=C(COc1cccc2c1CCC2=O)NCCSc1ccccc1,Percent Effect,[1],-1.44%
same,Percent Effect,[2],5.26%
same,Percent Effect,[3],7.61%
same,Percent Effect,[4],-2.93%
same,Percent Effect,Trypanosoma cruzi,-2.63%
same,Percent Effect,[5],10.7%
same,Percent Effect,[6],8.92%
same,Percent Effect,Homo sapiens,20.8%
same,Percent Effect,[7],-2.13%
same,Percent Effect,[8],7.79%
same,Percent Effect,[9],-5.02%
Clc1ccccc1C1(c2ccnc(CC3CC3)n2)CCNCC1,Percent Effect,[1],-2.96%
same,Percent Effect,[2],-7.79%
same,Percent Effect,[3],-1.73%
same,Percent Effect,[4],13.8%
same,Percent Effect,Trypanosoma cruzi,6.59%
same,Percent Effect,[5],-80%
same,Percent Effect,[6],13.1%
same,Percent Effect,Homo sapiens,-7.99%
same,Percent Effect,[7],8.6%
same,Percent Effect,[8],16.1%
same,Percent Effect,[9],-0.745%
CCN1CCCC(CNC(=O)C2(c3cccc(Cl)c3)CC2)C1 (stereo not given),Percent Effect,[1],-4.26%
same,Percent Effect,[2],6.33%
same,Percent Effect,[3],0.975%
same,Percent Effect,[4],3.63%
same,Percent Effect,Trypanosoma cruzi,-5.85%
same,Percent Effect,[5],-2.8%
same,Percent Effect,[6],14.6%
same,Percent Effect,Homo sapiens,8.9%
same,Percent Effect,[7],7.29%
same,Percent Effect,[8],15.2%
same,Percent Effect,[9],-13.8%
CC(=O)NCC(=O)N1CC[C@H](OCC2CC2)[C@@H]1Cc1cccnc1,Percent Effect,[1],-0.669%
same,Percent Effect,[2],5.33%
same,Percent Effect,[3],-3.45%
same,Percent Effect,[4],5.96%
same,Percent Effect,Trypanosoma cruzi,-2.51%
same,Percent Effect,[5],-50%
same,Percent Effect,[6],5.47%
same,Percent Effect,Homo sapiens,1.5%
same,Percent Effect,[7],1.04%
same,Percent Effect,[8],-47.5%
same,Percent Effect,[9],-0.336%
N#Cc1ccc(NCCNc2ccc(C(F)(F)F)cn2)nc1,Percent Effect,[1],-2.89%
same,Percent Effect,[2],7.89%
same,Percent Effect,[3],4.53%
same,Percent Effect,[4],10.9%
same,Percent Effect,Trypanosoma cruzi,3.01%
same,Percent Effect,[5],-1.53%
same,Percent Effect,[6],10.7%
same,Percent Effect,Homo sapiens,104%
same,Percent Effect,[7],8.33%
same,Percent Effect,[8],24.4%
same,Percent Effect,[9],2.5%
O=C(CN1CCCC1Cn1cncn1)NCCOc1cccc(F)c1 (stereo not given),Percent Effect,[1],-4.88%
same,Percent Effect,[2],0%
same,Percent Effect,[3],-3.72%
same,Percent Effect,[4],14.3%
same,Percent Effect,Trypanosoma cruzi,-0.84%
same,Percent Effect,[5],-2.52%
same,Percent Effect,[6],-3.47%
same,Percent Effect,Homo sapiens,-2.63%
same,Percent Effect,[7],0.493%
same,Percent Effect,[8],1.24%
same,Percent Effect,[9],5.23%

# — ChEMBL document CHEMBL3988442, “University of Dundee, Small-Polar-MMV Screening Library” (2021)
